The text below walks through data of the supplement of paper PMC10646978.

The structures appear in SMILES notation. ± gives the standard deviation.

Holding throughout (settings): modulator concentration 10 µM
Assay [1] concerns RAW-Dual (murine macrophage reporter line). In words: NF-kB reporter (SEAP) activity fold change vs agonist alone; higher = enhanced NF-kB activity. In a few lines: (§1)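 RAW-Dual murine macrophage reporter cells were plated at 50 000 per well in 384-well plates, pin-transferred compound to 10 μM final, and pre-incubated for 1 hour at 37 °C before a PRR agonist was added and the cells incubated overnight. NF-κB activity was read from supernatant SEAP with QUANTI-Blue at 620 nm absorbance, and IRF activity from Lucia luciferase with QUANTI-Luc by luminescence. Each signal was expressed as fold change by dividing by the mean agonist-only control on the same plate. Two replicate plates were averaged, with errors obtained by propagation.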

Assay [2] has the same test system. The experiment in a line: IRF reporter (Lucia luciferase) activity fold change vs agonist alone; higher = enhanced IRF activity. The method in brief:
as §1

Assay [3] has the same test system. In words: viability score (confluency relative to resting cells, overnight) (fraction); higher = more viable, active = viable (0.7 or more). The method in brief: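 RAW-Dual macrophages in 384-well plates were treated overnight with compound at 10 μM final. IncuCyte imaging recorded confluency, and IncuCyte software built two confluency masks across every imaged well. The viability score expresses confluency relative to resting cells and was judged against a cutoff, which a compound met only if both masks exceeded 70% of resting cells.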

[4] abbreviates: agonist: CpG ODN 1826 0.5 ug/mL.

As for `NCCCCC(NC(CCc1ccccc1)C(=O)O)C(=O)N1CCCC1C(=O)O` (stereo unspecified), the NF-kB reporter in assay [1] (setting [4]) was 1.33 ± 0.32; in assay [1] (agonist: LPS 0.1 ug/mL), 0.955 ± 0.083; in assay [1] (agonist: MPLA […]), 1.03 ± 0.088. The figures for the IRF reporter in assay [2] (agonist: 3'3'-cGAMP 10 ug/mL), in assay [2] (agonist: LPS 0.1 ug/mL) and in assay [2] (agonist: MPLA […]) were 0.947 ± 0.032, 1.09 ± 0.13 and 1.02 ± 0.13, respectively. Moreover, the viability score in assay [3] is 0.998 (active).
As to `COc1cc(C)n(CCNC(=O)c2ccccc2C(F)(F)F)c(=O)c1`, the NF-kB reporter in assay [1] (setting [4]) came out at 0.904 ± 0.039; in assay [1] (agonist: LPS 0.1 ug/mL), 0.933 ± 0.076; in assay [1] (agonist: MPLA […]), 1.12 ± 0.06. For the same compound, the results for the IRF reporter in assay [2] (agonist: 3'3'-cGAMP 10 ug/mL), in assay [2] (agonist: LPS 0.1 ug/mL) and in assay [2] (agonist: MPLA […]) were 1.03 ± 0.055, 1.34 ± 0.28 and 1.51 ± 0.4, respectively. For the same compound, the viability score in assay [3] is 0.941 (active).
Regarding `Cc1ccc(-c2cc(NC(=O)c3ccc([N+](=O)[O-])cc3)[nH]n2)cc1`, the NF-kB reporter in assay [1] (setting [4]) was determined as 1.43 ± 0.11; in assay [1] (agonist: LPS 0.1 ug/mL), 1.04 ± 0.059; in assay [1] (agonist: MPLA […]), 1 ± 0.061. Besides, the IRF reporter is 0.869 ± 0.066 in assay [2] (agonist: 3'3'-cGAMP 10 ug/mL), 1.78 ± 0.3 in assay [2] (agonist: LPS 0.1 ug/mL) and 1.82 ± 0.13 in assay [2] (agonist: MPLA […]). In addition, the viability score in assay [3] is 0.971 (active).
With `CC(=O)Nc1ccc(C(=O)Nc2ccccc2)c(NC(C)=O)c1`, the NF-kB reporter was 1.11 ± 0.088 in assay [1] (setting [4]), 0.852 ± 0.14 in assay [1] (agonist: LPS 0.1 ug/mL) and 1.09 ± 0.051 in assay [1] (agonist: MPLA […]). The IRF reporter in assay [2] (agonist: 3'3'-cGAMP 10 ug/mL) worked out at 0.726 ± 0.035; in assay [2] (agonist: LPS 0.1 ug/mL), 0.875 ± 0.087; in assay [2] (agonist: MPLA […]) it was 0.747 ± 0.071. The viability score in assay [3] was 0.997 (active).
For `Cn1nccc1C(=O)N1CCC(O)(C(F)(F)F)CC1`, the NF-kB reporter stood at 1.22 ± 0.29 in assay [1] (setting [4]), 0.996 ± 0.082 in assay [1] (agonist: LPS 0.1 ug/mL) and 1.01 ± 0.078 in assay [1] (agonist: MPLA […]). Moreover, the figures for the IRF reporter in assay [2] (agonist: 3'3'-cGAMP 10 ug/mL), in assay [2] (agonist: LPS 0.1 ug/mL) and in assay [2] (agonist: MPLA […]) were 0.92 ± 0.033, 1.14 ± 0.13 and 1.3 ± 0.19, respectively. Also, in assay [3], the viability score was 0.997 (active).
On to `CCCC(=O)Nc1ccc(N2CCCCC2)cc1`, for which the NF-kB reporter in assay [1] (setting [4]) worked out at 0.833 ± 0.067; in assay [1] (agonist: LPS 0.1 ug/mL), 0.901 ± 0.046; in assay [1] (agonist: MPLA […]), 0.979 ± 0.09. Also, the values for the IRF reporter in assay [2] (agonist: 3'3'-cGAMP 10 ug/mL), in assay [2] (agonist: LPS 0.1 ug/mL) and in assay [2] (agonist: MPLA […]) were 0.895 ± 0.043, 1.48 ± 0.1 and 1.65 ± 0.17, respectively. Besides, in assay [3], the viability score was 0.985 (active).
`Cc1cc(C)n(CC2CCN(Cc3ccc(Br)cc3)CC2)n1`: the NF-kB reporter in assay [1] (setting [4]) stood at 0.933 ± 0.049; in assay [1] (agonist: LPS 0.1 ug/mL), 0.745 ± 0.063; in assay [1] (agonist: MPLA […]), 0.74 ± 0.049. Further, the IRF reporter in assay [2] (agonist: 3'3'-cGAMP 10 ug/mL) worked out at 0.913 ± 0.05; in assay [2] (agonist: LPS 0.1 ug/mL), 1.19 ± 0.21; in assay [2] (agonist: MPLA […]), 1.27 ± 0.39. The viability score in assay [3] is 0.626 (inactive).
On to `Cc1nc(C(=O)NCC(=O)O)c(O)c2ccc(Oc3ccccc3)cc12`, for which the figures for the NF-kB reporter in assay [1] (setting [4]), in assay [1] (agonist: LPS 0.1 ug/mL) and in assay [1] (agonist: MPLA […]) were 0.856 ± 0.12, 1.05 ± 0.39 and 0.94 ± 0.053, respectively. Also, the IRF reporter amounted to 0.925 ± 0.04 in assay [2] (agonist: 3'3'-cGAMP 10 ug/mL), 1.09 ± 0.25 in assay [2] (agonist: LPS 0.1 ug/mL) and 0.97 ± 0.28 in assay [2] (agonist: MPLA […]). For the same compound, in assay [3], the viability score was 0.996 (active).
Consider `O=C(Nc1cc(C(F)(F)F)cc(C(F)(F)F)c1)c1cc(Br)ccc1Cl`, for which the NF-kB reporter in assay [1] (setting [4]) amounted to 0.966 ± 0.11; in assay [1] (agonist: LPS 0.1 ug/mL) it was 1.02 ± 0.066; in assay [1] (agonist: MPLA […]), 0.912 ± 0.059. In addition, the figures for the IRF reporter in assay [2] (agonist: 3'3'-cGAMP 10 ug/mL), in assay [2] (agonist: LPS 0.1 ug/mL) and in assay [2] (agonist: MPLA […]) were 0.693 ± 0.043, 1.52 ± 0.2 and 1.05 ± 0.2, respectively. The viability score in assay [3] was 1.01 (active).
In the case of `CNCC[C@@H](Oc1cccc2ccccc12)c1cccs1` [Prestw-1708], the figures for the NF-kB reporter in assay [1] (setting [4]), in assay [1] (agonist: LPS 0.1 ug/mL) and in assay [1] (agonist: MPLA […]) were 0.661 ± 0.054, 0.98 ± 0.073 and 1.18 ± 0.19, respectively. The IRF reporter in assay [2] (agonist: 3'3'-cGAMP 10 ug/mL) worked out at 1.19 ± 0.076; in assay [2] (agonist: LPS 0.1 ug/mL), 1.11 ± 0.16; in assay [2] (agonist: MPLA […]), 1.16 ± 0.28. In addition, the viability score in assay [3] is 0.384 (inactive).
Regarding `COc1ccc(N(CC(=O)NCCc2ccc(OC)c(OC)c2)S(=O)(=O)c2ccc(OC)c(OC)c2)cc1`, the NF-kB reporter in assay [1] (setting [4]) came to 0.951 ± 0.083; in assay [1] (agonist: LPS 0.1 ug/mL) it was 0.994 ± 0.062; in assay [1] (agonist: MPLA […]), 0.934 ± 0.12. The IRF reporter turned out to be 1.01 ± 0.041 in assay [2] (agonist: 3'3'-cGAMP 10 ug/mL), 1.44 ± 0.18 in assay [2] (agonist: LPS 0.1 ug/mL) and 1.2 ± 0.11 in assay [2] (agonist: MPLA […]). Further, the viability score in assay [3] was 1.01 (active).
For the compound `Cl.Cl.Cn1cc(CNCC2CCN(c3ncc(C(=O)NO)cn3)CC2)c2ccccc21`, the NF-kB reporter in assay [1] (setting [4]) was found to be 1.84 ± 0.11; in assay [1] (agonist: LPS 0.1 ug/mL), 1.72 ± 0.15; in assay [1] (agonist: MPLA […]), 2.69 ± 0.12. In addition, the IRF reporter was determined as 0.067 ± 0.0071 in assay [2] (agonist: 3'3'-cGAMP 10 ug/mL), 0.396 ± 0.025 in assay [2] (agonist: LPS 0.1 ug/mL) and 0.692 ± 0.054 in assay [2] (agonist: MPLA […]). Also, the viability score in assay [3] is 0.0605 (inactive).
In the case of `CCCc1cc(=O)oc2cc(OCC(=O)OC)c(Cl)cc12`, the NF-kB reporter in assay [1] (setting [4]) is 1.1 ± 0.09; in assay [1] (agonist: LPS 0.1 ug/mL), 0.967 ± 0.13; in assay [1] (agonist: MPLA […]) it was 1.03 ± 0.041. Also, the results for the IRF reporter in assay [2] (agonist: 3'3'-cGAMP 10 ug/mL), in assay [2] (agonist: LPS 0.1 ug/mL) and in assay [2] (agonist: MPLA […]) were 0.96 ± 0.13, 1.04 ± 0.1 and 1.09 ± 0.18, respectively. In addition, the viability score in assay [3] is 0.998 (active).
